From PubChem BioAssay AID933 (National Center for Advancing Translational Sciences (NCATS), 2007) come the findings set out here.

SMILES strings stand for the structures. Records with an inconclusive call do not appear. Entries that show only a call come without a potency. The source made the active and inactive calls. The call rests on the fitted dose curve; in most records, active means well fitted activation curve with a large enough effect in the signal ratio, with a control signal flat; inconclusive means small, poorly fitted or top-dose-only effect, or a change in a side signal; inactive means flat fitted curve, though single readings scatter; the % refers to the signal ratio.
Potency means the concentration at half of the fitted maximal effect.

Chain of Thyrotropin receptor (Homo sapiens) (P16473 whole entry, looked up): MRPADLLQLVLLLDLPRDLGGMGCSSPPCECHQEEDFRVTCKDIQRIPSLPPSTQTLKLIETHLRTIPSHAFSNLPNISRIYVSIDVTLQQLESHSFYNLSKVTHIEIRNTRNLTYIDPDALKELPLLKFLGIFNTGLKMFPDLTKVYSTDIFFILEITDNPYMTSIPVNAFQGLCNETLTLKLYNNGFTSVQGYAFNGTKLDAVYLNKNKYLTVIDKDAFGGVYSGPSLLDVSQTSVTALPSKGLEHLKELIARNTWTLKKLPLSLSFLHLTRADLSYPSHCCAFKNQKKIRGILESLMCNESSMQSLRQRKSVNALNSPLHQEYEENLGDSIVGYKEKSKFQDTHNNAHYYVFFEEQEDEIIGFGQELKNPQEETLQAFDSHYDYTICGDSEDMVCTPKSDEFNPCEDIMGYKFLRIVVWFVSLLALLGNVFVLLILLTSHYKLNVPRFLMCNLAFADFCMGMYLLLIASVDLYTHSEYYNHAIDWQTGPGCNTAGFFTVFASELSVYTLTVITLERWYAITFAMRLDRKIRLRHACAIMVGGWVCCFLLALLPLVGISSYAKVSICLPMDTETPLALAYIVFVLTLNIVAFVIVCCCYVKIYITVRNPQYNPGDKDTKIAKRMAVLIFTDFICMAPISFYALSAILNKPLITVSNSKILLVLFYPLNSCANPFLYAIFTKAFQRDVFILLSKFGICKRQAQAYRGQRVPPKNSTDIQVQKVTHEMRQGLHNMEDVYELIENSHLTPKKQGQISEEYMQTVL

This assay addresses Thyrotropin receptor (Homo sapiens) (UniProt P16473). Description: Secondary Concentration-Response Assay for Agonists of the Thyroid Stimulating Hormone Receptor: HTRF Activity Detection. The settings on record: HEK293-TSHR cells, cAMP HTRF ratio, 30 min; series mostly up to 91.7 µM. In short, it runs like this:
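cAMP accumulation was detected by antibody-based HTRF, excitation 330 nm, emissions 615 and 660 nm. Compounds acted for 30 min at room temperature on stably TSHR-transfected HEK 293 cells, with phosphodiesterase inhibitor RO 20-1724 (100 uM) in the medium.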
On the technique in general: In TR-FRET formats the signal depends on donor and acceptor labels being close together.
For `O=C(CSc1nnc(-c2ccccc2)n1Cc1ccco1)Nc1ccc2c(c1)OCCO2`, the activation is -0.544% [at 0.00035 µM] (inactive).
With `COc1ccc(C2Nc3ccccc3C(=O)N2Cc2cccnc2)cc1COc1ccc(NC(C)=O)cc1` (stereo not given), the Potency is 35.5 µM (active).
`COc1ccc(N2C(=O)c3ccccc3NC2c2ccc(OC)c(COc3ccc(NC(C)=O)cc3)c2)cc1` (stereo not given): the Potency result was “inactive”.
Take `CCOC(=O)COc1c(OC)cc(Cl)cc1C1Nc2ccccc2C(=O)N1c1ccccc1` (stereo not given): the Potency result was “inactive”.
On the same count and under the same terms, the value for `COc1cc(OC)cc(C(=O)N(Cc2ccco2)Cc2cccs2)c1` was “inactive”.
Take `Cc1occc1-c1nnc(SCC(=O)NCc2ccco2)n1CC(C)C`: the activation was 0.131% [at 0.00035 µM] (inactive).
Take `CCOC(=O)c1ccccc1OCc1cc(C2Nc3ccccc3C(=O)N2c2cccc3ccccc23)ccc1OC` (stereo not given): the Potency entry is “inactive”.
On to `COc1cccc(OCc2cc(C3Nc4ccccc4C(=O)N3c3ccccc3)ccc2OC)c1` (stereo not given), for which the Potency entry was “inactive”.
Consider `COc1cc(OC)cc(-c2nnc(SCC(=O)N(C(C)C)C(C)C)o2)c1`, for which the activation was 0.0275% [at 0.00035 µM] (inactive).
Still for that read-out and setting: the value for `COCCNC(=O)C(c1ccccc1)N(Cc1cccs1)C(=O)Cn1nnc2ccccc21` (stereo not given) was -0.712% [at 0.00035 µM] (inactive).
Take `COc1ccc(C2Nc3ccccc3C(=O)N2Cc2ccco2)cc1COc1ccc(NC(C)=O)cc1` (stereo not given): the Potency was 15.8 µM (active).
As to `Cc1cc(C)n(S(=O)(=O)c2cc(C(=O)O)c(Cl)cc2Cl)n1`, the activation was -0.754% [at 0.00035 µM] (inactive).
Take `COc1ccc(O)c(C2Nc3ccccc3C(=O)N2Cc2ccccc2)c1` (stereo not given): the Potency result is “inactive”.
On to `O=C1c2ccccc2NC(c2ccccc2Br)N1CCCN1CCOCC1` (stereo not given), for which the Potency entry is “inactive”.
Regarding `COc1ccc(-c2nc3cccc(OC)c3c(=O)n2Cc2ccccc2)cc1COc1ccc(NC(C)=O)cc1`, the Potency entry was “inactive”.
Same read-out and setting: then `COc1ccc(C(=O)N(Cc2ccccc2)Cc2ccc(OC)c(COc3ccc(NC(C)=O)cc3)c2)c(O)c1`, with “inactive”.
Take `CCN(CC)CCN1C(=O)c2ccccc2NC1c1cc(OC)c(OC)c(OC)c1` (stereo not given): the Potency result was “inactive”.
With `CCOC(=O)N1CCC(NC(=O)c2ccc(CNS(=O)(=O)c3ccc(F)cc3)cc2)CC1`, the activation was 0.984% [at 0.00035 µM] (inactive).
With `COC(=O)C1=C(C)NC(=O)NC1c1cn(-c2ccccc2)nc1-c1cccs1` (stereo not given), the activation is -0.246% [at 0.00035 µM] (inactive).
For the compound `COc1ccc(-c2nc3ccccc3n2Cc2ccccc2)cc1COc1ccc(NC(C)=O)cc1`, the Potency entry was “inactive”.
Still for that read-out and setting: then `COc1ccc(C(=O)N(Cc2cccs2)Cc2cccs2)c(O)c1`, with 15.8 µM (active); and `COc1ccc(C2Nc3ccc(NC(C)=O)cc3C(=O)N2Cc2ccccc2)cc1COc1ccc(NC(C)=O)cc1` (stereo not given), with 15.8 µM (active); and `O=C1CC(c2ccco2)CC2=C1C(c1ccc(O)cc1)n1nc(C(F)(F)F)nc1N2` (stereo not given), with “inactive”.
Same read-out and setting: then `O=C1c2ccccc2NC(c2ccccc2O)N1Cc1ccco1` (stereo not given), with “inactive”; and `COc1ccc(C2Nc3ccc(NC(C)=O)cc3C(=O)N2Cc2cccc(Cl)c2)cc1COc1ccc(NC(C)=O)cc1` (stereo not given), with 7.94 µM (active); and `COc1ccc(C2Nc3ccccc3C(=O)N2Cc2ccccc2)cc1COc1ccccc1OC` (stereo not given), with “inactive”.
On to `COc1ccc(C2Nc3ccccc3C(=O)N2Cc2ccccc2)cc1COc1ccc(NC(=O)c2ccccc2)cc1` (stereo not given), for which the Potency result was “inactive”.
Consider `O=C1C2C3CCCC3=C3CCCC3C2C(=O)N1c1ccc(F)cc1` (stereo not given), for which the Potency entry is “inactive”.
As for `COc1ccc(C2Nc3ccccc3C(=O)N2Cc2ccccc2)cc1COc1ccc(F)cc1` (stereo not given), the Potency result is “inactive”.
Still for that read-out and setting: then `COc1ccc(-c2nc3ccccc3c(=O)n2Cc2ccccc2)cc1COc1ccc(NC(C)=O)cc1`, with 8.91 µM (active).
On to `C=C(C)Cn1c(-c2ccccc2)nc2ccccc21`, for which the activation was 0.0214% [at 0.00035 µM] (inactive).
With `COc1ccc(C2Nc3ccccc3C(=O)N2c2ccccc2)cc1COc1ccccn1` (stereo not given), the Potency result is “inactive”.
On to `Cc1ccc(N(CC(=O)NCc2ccco2)S(=O)(=O)c2ccccc2)cc1`, for which the activation was 0.48% [at 0.00035 µM] (inactive).
Consider `CCOc1cc(C(=O)N(C)c2ccccc2)cc(OCC)c1OCC`, for which the activation was 1.28% [at 0.00035 µM] (inactive).
For `COc1ccc(C2Nc3ccccc3C(=O)N2Cc2ccccc2)cc1COc1ccc(Cl)cc1Cl` (stereo not given), the Potency result is “inactive”.
